{"source": "PubChem BioAssay (EPA / NIEHS)", "note": "Results filed as inconclusive are left out. Activity calls are given as the source filed them. The calls were made as follows: active = hit-call score of the fitted dose curve at least 0.9, where 1 is the maximum; inconclusive = response in the unintended direction; inactive = score below 0.9."}
{"molecular_target": "Estrogen receptor (Homo sapiens) (UniProt P03372)", "sequence (P03372 whole entry, looked up, the tested form may be a part)": "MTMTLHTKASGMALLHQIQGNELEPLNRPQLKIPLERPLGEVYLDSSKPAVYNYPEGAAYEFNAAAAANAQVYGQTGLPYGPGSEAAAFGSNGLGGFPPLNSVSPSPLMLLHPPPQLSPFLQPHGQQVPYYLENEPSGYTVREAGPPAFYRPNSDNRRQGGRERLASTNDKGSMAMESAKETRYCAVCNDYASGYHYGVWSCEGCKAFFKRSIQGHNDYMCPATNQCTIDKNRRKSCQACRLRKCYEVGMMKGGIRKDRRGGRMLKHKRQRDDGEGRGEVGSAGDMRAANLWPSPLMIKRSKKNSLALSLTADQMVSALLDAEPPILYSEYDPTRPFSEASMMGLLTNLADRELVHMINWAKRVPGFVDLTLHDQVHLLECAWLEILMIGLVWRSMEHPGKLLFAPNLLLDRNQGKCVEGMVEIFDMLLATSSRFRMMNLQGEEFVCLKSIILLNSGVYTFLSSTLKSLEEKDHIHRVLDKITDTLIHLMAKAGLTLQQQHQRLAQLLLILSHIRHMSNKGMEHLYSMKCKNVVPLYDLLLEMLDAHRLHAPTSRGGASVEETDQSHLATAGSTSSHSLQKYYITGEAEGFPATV", "assay": "OT_ER_ERaERa_0480: Odyssey Thera (OT) 8-hour HEK293T Protein-Complementation Assay for Estrogen Receptor-alpha/-alpha Homodimer (AID 2283351);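 also: rise in fluorescence from reassembled reporter fragments on ERα LBD homodimer in nucleus or whole cell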", "description": "OT_ER_ERaERa_0480 is a cell-based assay that uses HEK293T, a human kidney cell line, with measurements taken at 8 hours after chemical dosing in a 384-well plate.OT_ER_ERaERa_0480 is one of one assay component(s) measured or calculated from the OT_ER_ERaERa_0480 assay. It is designed to make measurements of protein fragment complementation, a form of binding reporter, as detected with fluorescence intensity signals by Protein-fragment Complementation technology.Data from the assay component OT_ER_ERaERa_0480 was analyzed into 1 assay endpoint. This assay endpoint, OT_ER_ERaERa_0480, was analyzed in the positive analysis fitting direction relative to DMSO as the negative control and baseline of activity. Using a type of binding reporter, measures of receptor for gain-of-signal activity can be used to understand the binding at the pathway-level as they relate to the gene ESR1. Furthermore, this assay endpoint can be referred to as a primary readout, because the performed assay has only produced 1 assay endpoint. To generalize the intended target to other relatable targets, this assay endpoint is annotated to the nuclear receptor intended target family, where the subfamily is steroidal.\nProtein-fragment complementation assay, or PCA, is a method for the identification and quantification of protein-protein interactions. In the PCA, the proteins of interest (\"bait\" and \"prey\") are each covalently linked to fragments of a third protein (e.g. DHFR, which acts as a \"reporter\"). Interaction between the bait and the prey proteins brings the fragments of the reporter protein in close proximity to allow them to form a functional reporter protein whose activity can be measured. The OT ER alpha / ER alpha assay is a homodimer PCA of the ligand binding domain (amino acids 310-547) of human ER alpha stably expressed in HEK293T cells. […] Fluorescent signal in the basal state of the assay is very low and is primarily punctuate and cytoplasmic. Modulation of this assay is quantified as an increase in mean fluorescence intensity in the nucleus (for agonists) or in the nucleus and cytoplasm (antagonists) relative to vehicle controls, and can be quantified on a high content imaging device or a laser scanning cytometer. The latter instrument is favored for this assay because of the rapid mode of data acquisition, the ability to acquire data from the entire cell population in a well (as opposed to a fraction of the well on the high content devices) and the larger dynamic range typically achieved with this instrument. To assess sensitivity of the ER alpha/ER alpha LBD assay to ligand, cells were treated with the ER agonist 17 beta-estradiol (E2) in 10-point concentration- response format for 8 hours and monitored response on a laser scanning plate cytometer (Acumen eX3; TTP Lab Tech)."}
{"smiles": "CCCCCOC(=O)c1ccccc1C(=O)OCCCCC", "AC50": "56.2 µM (active)"}
{"smiles": "CNC(=O)Oc1cccc2c1OC(C)(C)C2", "outcome": "inactive"}
{"smiles": "CCOc1cccc(C2(N3CCN(c4ccccc4)CC3)CCC(C)CC2)c1", "note": "(stereo unspecified)", "outcome": "inactive"}
{"smiles": "OCCOCCO", "outcome": "inactive"}
{"smiles": "Nc1ccc(N=Nc2ccccc2)cc1", "outcome": "inactive"}
{"smiles": "ClC1=C(Cl)[C@]2(Cl)[C@H]3[C@H]([C@@H]4C=C[C@H]3C4)[C@@]1(Cl)C2(Cl)Cl", "outcome": "inactive"}
{"smiles": "N#CC(Br)Br", "outcome": "inactive"}
{"smiles": "Cn1cc(-c2ccccc2)c(=O)c(-c2cccc(C(F)(F)F)c2)c1", "outcome": "inactive"}
{"smiles": "[Cl-].[Cl-].[Hg+2]", "outcome": "inactive"}
{"smiles": "ClC1=C(Cl)C2(Cl)C3C(Cl)C=CC3C1(Cl)C2(Cl)Cl", "note": "(stereo unspecified)", "outcome": "inactive"}
{"smiles": "C[N+](C)(C)CC1CO1", "note": "(stereo unspecified)", "outcome": "inactive"}
{"smiles": "[O-][Cl+]O", "outcome": "inactive"}
{"smiles": "Cc1ccc([N+](=O)[O-])cc1", "outcome": "inactive"}
{"smiles": "CC(C)COC(=O)c1ccccc1C(=O)OCC(C)C", "AC50": "31.4 µM (active)"}
{"smiles": "OCCCBr", "outcome": "inactive"}
{"smiles": "Clc1ccc(C(c2ccc(Cl)cc2)C(Cl)Cl)cc1", "outcome": "inactive"}
{"smiles": "Brc1ccc(Oc2ccccc2)cc1", "outcome": "inactive"}
{"smiles": "O=C(Nc1ccccc1)c1ccccc1I", "outcome": "inactive"}
{"smiles": "CCC[CH2][Sn]([Cl])([CH2]CCC)[CH2]CCC", "outcome": "inactive"}
{"smiles": "COc1cc(C=O)cc2c1[C@H](COC(N)=O)[C@]1(OC(C)=O)ON2C[C@H]2[C@@H]1N2C(C)=O", "outcome": "inactive"}
{"smiles": "CCCCCCCCn1sccc1=O", "outcome": "inactive"}
{"smiles": "O=[N+]([O-])C(Br)(CO)CO", "outcome": "inactive"}
{"smiles": "CCC12COCN1COC2", "outcome": "inactive"}
{"smiles": "CCCCCCCCCCCCCN1CC(C)OC(C)C1", "note": "(stereo unspecified)", "outcome": "inactive"}
{"smiles": "O=C(Oc1ccc(Br)cc1)N1CCN2CCC1CC2", "outcome": "inactive"}
{"smiles": "CO[C@@H]1[C@H](OC(=O)NC(=O)CCl)CC[C@]2(CO2)[C@H]1[C@@]1(C)O[C@@H]1CC=C(C)C", "outcome": "inactive"}
